assay: hit retest on RPL19A-GFP reporter strain – cell-based, S. cerevisiae, flow cytometry, cherry picks, mother/daughter gates, confirmation (AID 2270); conditions: 3 h, at 10 µM, active compounds read low, 100 = same GFP as DMSO wells;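 active = GFP response below 50% of the DMSO control; inconclusive = fewer than 70 events counted for a yeast strain; inactive = the rest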

GFP response vs DMSO, inactive:
N=c1n(CCN2CCCCC2)c2ccccc2n1CC(=O)c1ccc(Cl)c(Cl)c1 99.5%, COc1cc(NC(=O)c2ccccc2F)ccc1NC(=O)c1cc2ccccc2o1 87.2%, CCCC(=O)Nc1ccc(NC(=O)c2cc3ccccc3o2)c(OC)c1 98.8%, Cc1ccc(NC(=O)CCCSc2nc3ccccc3[nH]2)cc1 99.6%, COc1ccc2c(c1)C=Cc1ccccc1O2 98.4%, Cc1ccc(-n2nc(C)c3c(C)c(CCC(=O)O)c(C)nc32)cc1 102%, Oc1ccc(/C=N/Nc2nc(-c3cccnc3)nc3ccccc23)c(O)c1 93.5%, CCCOc1ccc(N2C(=O)CC(SCCN)C2=O)cc1 (stereo not given) 93.5%, CCN(CC)C(=O)c1ccc(-c2cccs2)s1 95.4%, O=C(COc1ccccc1[N+](=O)[O-])Nc1ccc(NC(=O)c2cc3ccccc3o2)cc1 100%, COCCNC(=O)c1ccccc1-c1nc(-c2ccccc2Cl)no1 98%, COc1ccc(N2C(=O)CC(Sc3ncn[nH]3)C2=O)c(OC)c1 (stereo not given) 107%, COc1ccc(N=Nc2ccc(O)c3ncccc23)cc1 99.5%, COc1cc(NC(=O)c2ccccc2)ccc1NC(=O)c1cc2ccccc2o1 98.7%, CS(=O)(=O)N1N=C(c2ccco2)CC1c1ccc(Br)cc1 (stereo not given) 98.4%, CCN(C(=O)c1ccccc1Cl)c1ccccc1 98.5%, Cc1ccc(NC(=S)N/N=C/c2c(C)[nH]c3ccccc23)cc1 97.4%, CCc1nnc(NC(=O)c2nc(S(=O)(=O)Cc3cccc(C)c3)ncc2Cl)s1 93.9%, O=C(NCc1ccc2c(c1)OCO2)c1nc(S(=O)(=O)Cc2ccccc2)ncc1Cl 97.8%, COc1ccccc1-c1noc(-c2cc(OC)c(OC)c(OC)c2)n1 97.2%, N#C/C(=C\c1c(N2CCCCC2)nc2ccccn2c1=O)C(=O)NCc1ccco1 98.7%, COc1cc(NC(=O)c2ccc(Br)cc2)ccc1NC(=O)c1cc2ccccc2o1 99.9%, CCOC(=O)CS(=O)(=O)c1nc(-c2ccc(F)cc2)cc(C(F)(F)F)n1 109%, CC[n+]1c(/C=C/c2ccc(N(C)C)cc2)ccc2ccccc21 99.4%, CCOc1cc(/C=N/Nc2nc(C)cc(=O)[nH]2)ccc1O 102%, Cc1ccc(/C=C/C(=O)c2ccccc(=O)c2O)c(C)c1 90.2%, COc1ccc(-c2ccc(S(=O)(=O)N3CCOCC3)cc2)cc1 95.4%, CCNC(=O)c1ccccc1-c1nc(-c2ccccc2Cl)no1 95.6%, O=C(OCC(=O)N1CCN(C(=O)c2ccco2)CC1)c1cc(-c2ccccc2)nc2ccccc12 76.3%, Cc1nnc(NC(=O)c2ccc(S(=O)(=O)N3CCCCCC3)cc2)o1 99.4%, NC(N)=N/N=C/c1ccc(OCc2ccc(Cl)cc2Cl)cc1 88.9%, Cc1noc(/C=C/c2cccnc2)c1[N+](=O)[O-] 105%, NC(=O)c1ccccc1OCC(=O)c1ccc(Cl)cc1 100%, CCc1nnc(NC(=O)c2nc(S(=O)(=O)Cc3ccc(C)cc3)ncc2Cl)s1 98.2%, CN1/C(=C\C(=O)c2cccc(S(=O)(=O)N3CCCCC3)c2)C(C)(C)c2ccccc21 96.8%, Cc1n[nH]c(C)c1N1C(=O)c2cccc3c(Br)ccc(c23)C1=O 101%, Cc1nnc(N2C(=O)c3cccc4cccc(c34)C2=O)s1 94.9%, CS(=O)(=O)N1CCc2cc(C(=O)Nc3ccc(COCC(F)(F)F)cc3)ccc21 102%, O=[N+]([O-])c1ccc(Sc2ccccc2Cl)nc1 103%, CC(=O)Oc1ccc(N2C(=O)C3C4C=CC(CO)(O4)C3C2=O)cc1 (stereo not given) 103%

Reference: PubChem BioAssay
